From PubChem BioAssay (NCI) come the findings set out here.

The structures appear in SMILES notation. Compounds without any hit were thinned out: in the full panel of roughly 83,000, 20% have a hit.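 The endpoint reported here, percent growth, reads 100 for growth as untreated, 0 for no net growth and -100 for all cells dead.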 Unmarked numbers belong to inactive results. Active and inactive are the calls of the source. The calls were made as follows: active = growth percent below 10; inactive = the rest.

The first assay relates to SK-MEL-5 melanoma. The experiment in a line: NCI-60 one-dose screen, 48 h (100 = growth as untreated, 0 = no growth, -100 = all killed). The note with it: 10 µM unless noted.
With `O=C(Nc1ccc2c(c1)OCO2)C(=O)c1c[nH]c2cc(F)ccc12`, the growth was 58%.
With `O=S(=O)(NCCNc1nccc(-c2c(-c3cccc(O)c3)nc3sccn23)n1)c1ccc(F)cc1`, the growth is 39.8%.
Same read-out and setting: then `CCC(=O)Oc1ccc(/C(=C(/C)Cc2cccc(OC)c2)c2ccc(OCCN(C)C)cc2)cc1`, with 92.9%; and `COc1ccc(N2CCN(Cc3cc(C(=O)/C=C/c4c[nH]c5ccccc45)ccc3O)CC2)cc1`, with 99.6%.
Still for that read-out and setting: then `COc1ccc(/C=C\c2cc(OC)c(OC)c(OC)c2)cc1OC(=O)c1cccc(Cn2cc(CCOC(=O)c3cccc(Cn4nnc5c4C(=O)c4ccccc4C5=O)c3)nn2)c1`, with -28.8% (active); and `COc1ccc(S(=O)(=O)Nc2cc(/C=C\c3cc(OC)c(OC)c(OC)c3)cc(OC)c2OC)cc1`, with -6.88% (active).
On the same count and under the same terms, next, `c1ccc(Nc2nc(Nc3ccccc3)nc(Nc3ccccc3)n2)cc1`: 78%; `NC1N=C(SCC(=O)N2CCN(c3cc4c(cc3F)c(=O)c(C(=O)O)cn4C3CC3)CC2)NC(=O)/C1=C/c1ccc(Cl)cc1` (centres undefined): 102%; `O=C(O)/C=C/C(=O)c1ccc(Cl)cc1`: 107%.
For the molecule `CCCCN(CCCC)C(=O)CC`, the growth is 103%.
The same measure, in the same setting: next, `O=c1c2sc3ncccc3c2nnn1-c1ccccc1`: 102%.

The next assay concerns UACC-62 melanoma. Described as above. The note with it: 10 µM unless noted.
Take `O=C(Nc1cccc(-n2cc(-c3ccncc3)c(-c3ccc(Cl)c(O)c3)n2)c1)Nc1cc(C(F)(F)F)cc(C(F)(F)F)c1`: the growth was -65.6% (active).
Turning to `N/C(=N\C(N)=N\c1nc2ccccc2s1)c1ccncc1`, the growth was 44.6%.
The same measure, in the same setting: next, `CN1C(=O)N(C)C2C1NN=c1s/c(=C\c3cccnc3)c(=O)n12` (centres undefined): 68.6%; `CN1CCN(Cc2ccc(NC(=O)c3cncc(C#Cc4cnc(N)c5ccncc45)c3)cc2C(F)(F)F)CC1`: -28.8% (active); `O=C(Nc1ccncc1)C(=O)c1cn(S(=O)(=O)c2ccc(Br)cc2)c2ccccc12`: 38.3%.
In the case of `CN(C)CCCN(c1nc(C(Cl)(Cl)Cl)ns1)c1nc(C(Cl)(Cl)Cl)ns1`, the growth is 1.86% (active).
The same measure, in the same setting: then `COc1ccc(-c2nc3sc(-c4cc(OC)c(OC)c(OC)c4)nn3c2/C=C2/C(=O)Nc3ccc(F)cc32)cc1`, with -26.1% (active); and `Cc1ccc(S(=O)(=O)NCCNc2cc(-c3cn(C(C)(C)C)nc3-c3cccc(O)c3)ccn2)cc1`, with 77%; and `COc1cccc(/C=C2\Oc3cc(OCCCN4CCCC4)ccc3C2=O)c1`, with 96.7%.
On the same count and under the same terms, next, `COc1ccc(Nc2[nH]n3c(=O)cc(-c4ccccc4)nc3c2C(=O)Nc2ccc(C)cc2)c(OC)c1`: 64%; `Cc1ccc(S(=O)(=O)c2nc(-c3ccccc3)oc2S(C)(=O)=O)cc1`: 75.7%; `O=[N+]([O-])c1cccc(-c2nc3sccn3c2-c2ccnc(NCCCNS(=O)(=O)c3ccc(Cl)cc3)n2)c1`: 7.02% (active).
Still for that read-out and setting: next, `COc1ccc(-c2nc(/C=C3/C(=O)Nc4ccc(F)cc43)c3ccccn23)cc1`: 106%; `CCN(CC)c1ccc(/C=C2\Oc3ccc(O)c(I)c3C2=O)cc1`: 49.8%.
Take `N[C@H]1CN(C(=O)c2cc3cc(Br)c(F)c(F)c3[nH]2)C[C@@H]1O`: the growth is 93.6%.
The same measure, in the same setting: then `N[C@@H]1CCN(C(=O)c2cc3cc(Cl)c(F)c(F)c3[nH]2)C1`, with 104%; and `CC(C)(C)Nc1c(-c2cccs2)nc2ncccn12`, with 95.8%.
On the same count and under the same terms, next, `O=C1/C(=C/c2ccccc2)Oc2ccc(O)c(I)c21`: 86.1%; `COc1ccc(OC)c(/C=C2\Oc3cc(OCCCN4CCCC4)ccc3C2=O)c1`: 95.9%.
The same measure, in the same setting: then `COc1ccc(/C=C2\Oc3cc(OCCCN4CCCC4)ccc3C2=O)cc1`, with 100%; and `FC(F)(F)c1ccccc1-c1cn2c(ccc3ccccc32)n1`, with 55.4%; and `Cc1nn(-c2ccc(Cl)cc2)c2ncnc(N/N=C/c3cccc([N+](=O)[O-])c3)c12`, with 109%.
For `COc1ccc(-c2nc(N3CCCC3=O)sc2Br)cc1OC`, the growth was 90%.
The same measure, in the same setting: then `Clc1ccc(-c2nc3ccccc3s2)cc1Cl`, with 88.2%; and `O=C(NS(=O)(=O)c1ccc2ccccc2c1)n1cc(-c2ccncc2)c(-c2ccc(Cl)c(O)c2)n1`, with 15.5%; and `COc1ccc(/C=C2\Oc3cc(OCCCN4CCCC4)ccc3C2=O)c(OC)c1`, with 99.3%.
On the same count and under the same terms, then `CCCCN(CCCC)c1ccc(C(=N)c2ccc(N(CCCC)CCCC)cc2)cc1`, with -81.6% (active).
The same measure, in the same setting: then `CN1C(=O)N(C)C2C1NN=c1s/c(=C\C=C\c3ccccc3)c(=O)n12` (centres undefined), with 43.6%.
